The values that follow come from ChEMBL document CHEMBL3988442, “University of Dundee, Small-Polar-MMV Screening Library” (2021).

Molecules are shown by their SMILES. For some assays here: Results with a measured potency or affinity are listed apart.

Common to all, as to set-up: scale not given: direction of the effect not stated beside the values
Assay [1] addresses Protein translocase subunit SecA (Escherichia coli (strain K12)) (UniProt P10408). The assay is described as follows: Assay to Identify E. coli SecA ATPase Inhibitors. Type of assay: functional. The settings on record: 30 µM.
Assay [2] concerns the target T1, Ubiquitin-activating enzyme e1, putative (Leishmania donovani (strain BPK282A1)) (UniProt E9BSI1).
T1 sequence (whole entry): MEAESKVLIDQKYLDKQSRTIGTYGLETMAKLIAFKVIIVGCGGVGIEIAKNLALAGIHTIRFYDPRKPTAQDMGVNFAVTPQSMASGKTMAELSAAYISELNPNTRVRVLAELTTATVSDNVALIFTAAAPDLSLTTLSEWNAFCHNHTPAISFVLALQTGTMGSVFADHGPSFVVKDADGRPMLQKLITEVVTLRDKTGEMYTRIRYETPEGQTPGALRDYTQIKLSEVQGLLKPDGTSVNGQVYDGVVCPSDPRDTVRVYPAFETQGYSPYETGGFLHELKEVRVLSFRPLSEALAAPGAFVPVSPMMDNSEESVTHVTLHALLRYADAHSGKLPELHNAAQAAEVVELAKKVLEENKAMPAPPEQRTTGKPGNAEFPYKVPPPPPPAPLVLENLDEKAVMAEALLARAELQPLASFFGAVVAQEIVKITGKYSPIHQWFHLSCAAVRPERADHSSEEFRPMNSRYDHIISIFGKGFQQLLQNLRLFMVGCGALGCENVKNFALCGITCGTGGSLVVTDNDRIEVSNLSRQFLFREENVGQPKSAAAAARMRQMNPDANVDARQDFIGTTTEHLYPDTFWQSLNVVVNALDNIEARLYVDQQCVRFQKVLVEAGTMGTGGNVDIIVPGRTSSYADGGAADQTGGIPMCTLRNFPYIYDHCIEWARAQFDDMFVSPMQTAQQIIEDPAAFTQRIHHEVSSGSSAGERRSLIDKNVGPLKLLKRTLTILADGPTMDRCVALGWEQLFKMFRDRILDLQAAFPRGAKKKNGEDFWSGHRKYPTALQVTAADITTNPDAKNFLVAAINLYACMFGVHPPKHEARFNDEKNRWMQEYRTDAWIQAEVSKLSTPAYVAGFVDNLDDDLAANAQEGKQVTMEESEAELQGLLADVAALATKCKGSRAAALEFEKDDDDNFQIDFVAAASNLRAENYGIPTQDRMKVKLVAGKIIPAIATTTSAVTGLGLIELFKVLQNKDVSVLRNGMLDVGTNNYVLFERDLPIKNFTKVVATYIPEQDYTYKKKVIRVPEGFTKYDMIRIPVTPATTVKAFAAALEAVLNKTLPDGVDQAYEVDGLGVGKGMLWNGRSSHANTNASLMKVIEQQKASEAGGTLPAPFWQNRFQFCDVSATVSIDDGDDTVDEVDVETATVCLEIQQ
The assay is described as follows: Leishmania donovani Ubiquitin Activating Enzyme (LdE1). Type of assay: functional. The settings on record: 30 µM.

Assay [3] concerns the target AMP-activated protein kinase, AMPK (Homo sapiens) (UniProt P54646+O43741+P54619+Q9UGJ0+Q9Y478+Q13131+Q9UGI9). Briefly: AMP-dependent Kinase enzyme assay. An in vitro enzyme assay that detects ADP turnover that is directly proportional to AMPK activity. This uses naive AMPK that is activated during the assay with MK-8722. Type of assay: functional. The following applies: 30 µM.

The target of assay [4] is Sialic acid-binding Ig-like lectin 9 (Homo sapiens) (UniProt Q9Y336). The assay is described as follows: Hs-Siglec9 ALPHAscreen SOP 20170721. The following applies: 10 µM.
Chain of Sialic acid-binding Ig-like lectin 9 (Homo sapiens) (Q9Y336 whole entry): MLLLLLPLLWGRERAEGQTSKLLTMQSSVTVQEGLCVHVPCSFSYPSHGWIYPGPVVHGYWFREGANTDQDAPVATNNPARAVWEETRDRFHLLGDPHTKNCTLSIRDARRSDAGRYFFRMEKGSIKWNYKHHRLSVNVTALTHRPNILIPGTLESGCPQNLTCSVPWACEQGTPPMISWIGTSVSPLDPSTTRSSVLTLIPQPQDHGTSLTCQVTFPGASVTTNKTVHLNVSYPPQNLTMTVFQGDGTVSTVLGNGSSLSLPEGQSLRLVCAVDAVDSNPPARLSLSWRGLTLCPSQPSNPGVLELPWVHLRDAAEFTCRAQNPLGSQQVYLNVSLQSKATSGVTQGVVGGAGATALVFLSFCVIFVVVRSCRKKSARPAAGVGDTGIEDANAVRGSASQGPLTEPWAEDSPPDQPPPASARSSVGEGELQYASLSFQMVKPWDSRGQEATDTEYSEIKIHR
The subject of a further assay is Trypanosoma cruzi. Briefly: Trypanosoma cruzi phosphomannomutase and mannose-1-phosphate guanylyltransferase assay. The settings on record: 10 µM. Type of assay: functional.
In assay [5] the target is T2, Arginase-2, mitochondrial (Homo sapiens) (UniProt P78540).
T2 sequence (whole entry): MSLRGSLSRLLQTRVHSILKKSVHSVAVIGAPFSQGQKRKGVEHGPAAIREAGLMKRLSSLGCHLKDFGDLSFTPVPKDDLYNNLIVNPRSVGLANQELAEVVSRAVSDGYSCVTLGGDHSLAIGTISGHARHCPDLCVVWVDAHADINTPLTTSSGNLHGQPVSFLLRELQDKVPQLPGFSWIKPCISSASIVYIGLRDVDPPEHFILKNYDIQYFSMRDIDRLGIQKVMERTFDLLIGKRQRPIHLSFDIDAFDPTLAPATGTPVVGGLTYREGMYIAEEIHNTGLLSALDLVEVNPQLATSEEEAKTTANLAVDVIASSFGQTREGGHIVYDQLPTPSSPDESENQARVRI
The assay is described as follows: in vitro enzyme assay to detect the production of urea directly proportional to the activity of Arginase II. Also: in the data most compounds retested in dose-response had high values. Type of assay: functional. The settings on record: 33.3 µM.

In assay [6] the target is T3, Proteasome subunit beta (Trypanosoma cruzi) (UniProt O96673).
T3 sequence (whole entry): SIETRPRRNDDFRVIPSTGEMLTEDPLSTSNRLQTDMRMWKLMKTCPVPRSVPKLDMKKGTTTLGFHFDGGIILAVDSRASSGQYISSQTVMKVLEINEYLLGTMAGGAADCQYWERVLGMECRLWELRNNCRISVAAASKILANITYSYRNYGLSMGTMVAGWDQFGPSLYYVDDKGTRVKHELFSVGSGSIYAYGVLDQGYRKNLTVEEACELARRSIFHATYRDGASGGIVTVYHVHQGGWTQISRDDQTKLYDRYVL
Briefly: Trypanosoma cruzi proteasome chymotrypsin-like activity (TcProtChymo) assay. Also: in the data most compounds retested in dose-response had high values. The following applies: 9.37 µM. Type of assay: functional.

For another assay, the species on record is Homo sapiens. The assay is described as follows: To identify inhibition of the IFN signalling (Jak-Stat) pathway via expression of an eGFP reporter gene under the control of an IFN-stimulated response element (ISRE) containing MxA promoter. Type of assay: functional. The settings on record: 30 µM. (In a reporter assay the amount or activity of a reporter protein is the signal.)

Assay [7] has as its target T4, Tyrosyl-tRNA synthetase, putative (Trypanosoma cruzi (strain CL Brener)) (UniProt Q4DSP6).
T4 sequence (whole entry): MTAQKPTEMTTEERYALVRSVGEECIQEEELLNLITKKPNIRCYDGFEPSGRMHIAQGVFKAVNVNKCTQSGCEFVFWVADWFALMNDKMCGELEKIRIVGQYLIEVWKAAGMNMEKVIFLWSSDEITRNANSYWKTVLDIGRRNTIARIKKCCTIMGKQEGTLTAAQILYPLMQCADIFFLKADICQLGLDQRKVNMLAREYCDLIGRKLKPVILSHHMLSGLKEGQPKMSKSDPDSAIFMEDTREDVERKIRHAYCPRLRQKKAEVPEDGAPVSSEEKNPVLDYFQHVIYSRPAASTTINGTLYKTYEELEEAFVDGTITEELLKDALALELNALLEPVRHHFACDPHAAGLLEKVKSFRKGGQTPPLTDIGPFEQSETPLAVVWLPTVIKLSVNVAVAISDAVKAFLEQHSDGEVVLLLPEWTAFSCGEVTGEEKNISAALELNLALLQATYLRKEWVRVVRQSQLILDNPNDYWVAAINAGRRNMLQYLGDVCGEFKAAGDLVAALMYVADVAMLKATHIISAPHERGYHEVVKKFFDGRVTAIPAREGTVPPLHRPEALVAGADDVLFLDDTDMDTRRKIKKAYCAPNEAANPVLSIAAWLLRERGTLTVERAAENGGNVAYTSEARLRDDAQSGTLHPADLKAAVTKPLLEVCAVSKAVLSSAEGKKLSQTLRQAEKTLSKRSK
Briefly: Trypanosoma cruzi tyrosyl tRNA synthetase (TcYRS) _High Tyrosine SOP. Also: in the data most compounds retested in dose-response had high values. Type of assay: functional. The settings on record: 30 µM.

Assay [8] has as its target T4, Tyrosyl-tRNA synthetase, putative (Trypanosoma cruzi (strain CL Brener)). The assay is described as follows: Trypanosoma cruzi tyrosyl tRNA synthetase (TcYRS) SOP. Type of assay: functional. The following applies: 30 µM.
In assay [9] the target is Chromo domain-containing protein 1 (Saccharomyces cerevisiae (strain ATCC 204508 / S288c) (Baker's yeast)) (UniProt P32657). Briefly: ScCHD-1 Enzyme Inhibition Assay. Also: in the data most compounds retested in dose-response had high values. Type of assay: functional. The following applies: 30 µM.
Chain of Chromo domain-containing protein 1 (Saccharomyces cerevisiae (strain ATCC 204508 / S288c) (Baker's yeast)) (P32657 whole entry, the tested form may be a part): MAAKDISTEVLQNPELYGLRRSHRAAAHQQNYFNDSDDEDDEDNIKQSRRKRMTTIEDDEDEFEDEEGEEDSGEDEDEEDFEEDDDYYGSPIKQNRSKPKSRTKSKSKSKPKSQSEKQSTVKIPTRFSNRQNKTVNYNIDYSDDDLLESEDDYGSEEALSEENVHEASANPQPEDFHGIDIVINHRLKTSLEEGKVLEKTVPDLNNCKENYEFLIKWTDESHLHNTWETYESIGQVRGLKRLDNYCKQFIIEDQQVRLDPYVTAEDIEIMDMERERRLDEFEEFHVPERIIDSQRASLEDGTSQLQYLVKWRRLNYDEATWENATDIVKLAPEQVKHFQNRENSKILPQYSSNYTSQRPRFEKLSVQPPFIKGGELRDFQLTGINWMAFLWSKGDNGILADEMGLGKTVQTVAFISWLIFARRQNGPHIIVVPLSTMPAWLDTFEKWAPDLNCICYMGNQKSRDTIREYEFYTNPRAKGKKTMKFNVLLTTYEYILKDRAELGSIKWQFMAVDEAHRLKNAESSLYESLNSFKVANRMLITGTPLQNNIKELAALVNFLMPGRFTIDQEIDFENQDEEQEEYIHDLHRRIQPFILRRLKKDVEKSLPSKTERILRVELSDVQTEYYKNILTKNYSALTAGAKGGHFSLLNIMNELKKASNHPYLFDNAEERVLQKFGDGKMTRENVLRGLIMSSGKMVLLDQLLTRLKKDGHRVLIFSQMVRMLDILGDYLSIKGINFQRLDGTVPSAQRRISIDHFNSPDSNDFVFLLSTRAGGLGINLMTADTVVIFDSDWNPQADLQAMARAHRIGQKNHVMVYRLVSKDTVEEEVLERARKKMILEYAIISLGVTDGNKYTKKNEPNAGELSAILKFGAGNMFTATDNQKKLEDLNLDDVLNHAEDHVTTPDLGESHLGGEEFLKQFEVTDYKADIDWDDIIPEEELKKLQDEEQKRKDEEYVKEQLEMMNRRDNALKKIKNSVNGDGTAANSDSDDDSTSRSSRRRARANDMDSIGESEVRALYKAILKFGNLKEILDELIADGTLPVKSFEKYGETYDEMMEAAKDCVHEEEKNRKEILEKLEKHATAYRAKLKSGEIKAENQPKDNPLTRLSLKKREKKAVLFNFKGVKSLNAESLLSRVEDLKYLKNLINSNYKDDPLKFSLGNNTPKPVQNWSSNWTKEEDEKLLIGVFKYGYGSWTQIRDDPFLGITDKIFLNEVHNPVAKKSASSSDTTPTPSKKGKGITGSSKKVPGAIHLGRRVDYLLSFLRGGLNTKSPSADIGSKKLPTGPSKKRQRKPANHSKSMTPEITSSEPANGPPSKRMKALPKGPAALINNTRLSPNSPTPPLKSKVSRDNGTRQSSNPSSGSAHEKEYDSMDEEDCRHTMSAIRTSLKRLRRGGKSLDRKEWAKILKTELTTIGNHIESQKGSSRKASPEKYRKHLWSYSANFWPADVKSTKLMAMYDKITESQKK

Chain of Protein translocase subunit SecA (Escherichia coli (strain K12)) (P10408 whole entry): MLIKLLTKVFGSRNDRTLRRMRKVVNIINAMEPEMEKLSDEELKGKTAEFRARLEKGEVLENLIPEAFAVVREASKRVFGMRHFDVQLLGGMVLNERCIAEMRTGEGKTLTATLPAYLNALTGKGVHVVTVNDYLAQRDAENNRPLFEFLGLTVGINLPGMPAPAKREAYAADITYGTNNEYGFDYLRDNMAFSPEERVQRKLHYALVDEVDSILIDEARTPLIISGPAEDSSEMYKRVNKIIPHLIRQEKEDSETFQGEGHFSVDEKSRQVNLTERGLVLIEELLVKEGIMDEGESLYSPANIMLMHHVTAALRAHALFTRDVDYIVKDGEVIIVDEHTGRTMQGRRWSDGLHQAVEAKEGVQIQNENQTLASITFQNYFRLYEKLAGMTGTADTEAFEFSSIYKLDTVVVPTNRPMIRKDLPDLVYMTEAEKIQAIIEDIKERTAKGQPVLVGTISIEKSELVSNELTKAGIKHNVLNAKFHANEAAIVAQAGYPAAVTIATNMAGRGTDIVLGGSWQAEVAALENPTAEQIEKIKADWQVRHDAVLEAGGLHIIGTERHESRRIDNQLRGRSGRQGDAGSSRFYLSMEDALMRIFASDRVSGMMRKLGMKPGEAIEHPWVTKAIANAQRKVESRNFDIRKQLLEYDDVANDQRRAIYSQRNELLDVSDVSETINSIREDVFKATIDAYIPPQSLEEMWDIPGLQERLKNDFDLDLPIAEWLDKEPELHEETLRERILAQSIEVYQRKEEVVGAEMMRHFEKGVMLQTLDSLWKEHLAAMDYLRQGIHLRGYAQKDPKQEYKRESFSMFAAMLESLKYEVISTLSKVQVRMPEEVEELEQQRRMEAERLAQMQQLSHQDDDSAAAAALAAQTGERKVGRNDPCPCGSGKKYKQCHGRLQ

For the compound `Cc1n[nH]c(C2CN(C(=O)c3ccco3)CCO2)n1` (stereo not given), the Percent Effect in [1] was -4.76%; in assay [2], 2.63%; in assay [3] it was 7.87%; in [4] it was 3.79%; in the assay on Trypanosoma cruzi it was 1.07%; in assay [5], 0%. Further, the Percent Effect was 4.51% in assay [6]; 25.8% in the assay filed under Homo sapiens; 6.38% in assay [7]; 7.79% in assay [8]; -0.969% in [9].
Consider `O=C(Cc1ccc2c(c1)CCCC2)NCCc1ccccn1`, for which the Percent Effect in [1] was -2.72%; in assay [2], -7.89%; in assay [3] it was -4.68%; in assay [4], -1.25%; in the assay with Trypanosoma cruzi, 0.0934%; in assay [5], 1.44%. Besides, the Percent Effect in [6] was 16.2%; in the assay listed under Homo sapiens it was 12.1%; in assay [7], 7.39%; in assay [8], 23.5%; in assay [9], -7.01%.
Take `CCc1cc(NCC(O)CN2CCCCC2)n2ncnc2n1` (stereo not given): the Percent Effect in assay [1] was -4.14%; in assay [2], 7.89%; in [3], 2.69%; in [4] it was 4.78%; in the assay on Trypanosoma cruzi, 1.27%; in assay [5] it was -2.37%. Besides, the Percent Effect was 15.2% in assay [6]; 3.03% in the assay listed under Homo sapiens; 4.25% in assay [7]; 13% in assay [8]; -4.78% in assay [9].
Consider `Cc1cccc(CN2CCc3ncnc(N4CCOCC4)c3CC2)n1`, for which the Percent Effect in [1] was -4.12%; in [2], -5.48%; in assay [3], 1.75%; in [4] it was -1.38%; in the assay with Trypanosoma cruzi, -1.39%; in assay [5], 3.59%. The Percent Effect was 4.2% in assay [6]; 20.4% in the assay filed under Homo sapiens; -1.04% in [7]; 1.24% in assay [8]; -0.552% in assay [9].
For the compound `Cc1ccc(CC(=O)NC(C)C(=O)N2CCS(=O)(=O)CC2)cc1` (stereo not given), the Percent Effect was -6.49% in assay [1]; 0% in assay [2]; -3.26% in assay [3]; 4.88% in assay [4]; -2.9% in the assay with Trypanosoma cruzi; -1.91% in assay [5]. Besides, the Percent Effect was 10.2% in assay [6]; 1.44% in the assay listed under Homo sapiens; 3.7% in assay [7]; 2.44% in assay [8]; -3.12% in assay [9].
As for `Cc1noc2nc(C3CCN(Cc4ccncc4)CC3)cc(C(F)F)c12`, the Percent Effect in [1] was -9.38%; in assay [2], 1.35%; in assay [3], 1.21%; in assay [4] it was -1.72%; with Trypanosoma cruzi, -0.79%; in assay [5], -4.41%. The Percent Effect in assay [6] is -4.99%; in the assay filed under Homo sapiens it was 39.2%; in [7] it was 2.15%; in assay [8], -1.3%; in [9], -4.82%.
As to `O=C(O)C(c1ccc2c(c1)OCCO2)N1CCCCCC1` (stereo not given), the Percent Effect in [1] was -4.06%; in assay [2], 5.33%; in [3], 0.637%; in assay [4] it was 5.42%; in the assay on Trypanosoma cruzi it was -0.682%; in assay [5], 4.69%. Besides, the Percent Effect is 17.1% in [6]; -7.93% in the assay listed under Homo sapiens; 9.29% in assay [7]; 13.6% in assay [8]; -1.28% in [9].
On to `CS(=O)(=O)N1CCCN(C(=O)c2ccc(Cn3ccccc3=O)o2)CC1`, for which the Percent Effect in assay [1] was 0.345%; in assay [2] it was 10.8%; in assay [3] it was -1.54%; in assay [4], -9.12%; in the assay with Trypanosoma cruzi, -8.45%; in [5], 2.77%. The Percent Effect was 5.03% in assay [6]; 12.3% in the assay listed under Homo sapiens; 6.93% in [7]; 15.8% in [8]; -7.1% in assay [9].
In the case of `COc1cccc(C(=O)N2CCCC(C(=O)CCc3ccccc3)C2)c1` (stereo not given), the Percent Effect is -1.46% in assay [1]; 11% in [2]; 17.6% in assay [3]; 10.9% in [4]; 1.96% with Trypanosoma cruzi; 4.54% in assay [5]. Besides, the Percent Effect in assay [6] is 20.1%; in the assay filed under Homo sapiens, 23.4%; in assay [7], 1.07%; in [8] it was 7.5%; in assay [9] it was -8.9%.
As to `Cc1cnc(CN(Cc2ccccc2)CC(O)c2cccs2)cn1` (stereo not given), the Percent Effect in assay [1] was 0.271%; in assay [2], 5.41%; in assay [3], -2.24%; in [4], 20.3%; with Trypanosoma cruzi it was 6.35%; in [5] it was 41.9%. The Percent Effect is 0.772% in assay [6]; 5.39% in the assay listed under Homo sapiens; -3.23% in [7]; 6.17% in assay [8]; -11.6% in [9].
